{"source": "PubChem BioAssay AID588342", "about": "(National Center for Advancing Translational Sciences (NCATS), 2011)", "note": "Among all 360,000 compounds or so, about 25,000 (6.9%) were called active. Inconclusive results (about 9%) are left out. Calls come from the whole dose curve; as a rule, active = well fitted inhibition curve with a large enough effect; inconclusive = small, poorly fitted or top-dose-only effect; inactive = flat fitted curve, though single readings scatter. Shown is part of a subset that was picked to be rich in actives. A call without a number means that no potency is given here. Potency is the fitted concentration of half-maximal effect."}
{"target": "Luciferin 4-monooxygenase (Photinus pyralis) (UniProt P08659)", "sequence (P08659 whole entry, looked up)": "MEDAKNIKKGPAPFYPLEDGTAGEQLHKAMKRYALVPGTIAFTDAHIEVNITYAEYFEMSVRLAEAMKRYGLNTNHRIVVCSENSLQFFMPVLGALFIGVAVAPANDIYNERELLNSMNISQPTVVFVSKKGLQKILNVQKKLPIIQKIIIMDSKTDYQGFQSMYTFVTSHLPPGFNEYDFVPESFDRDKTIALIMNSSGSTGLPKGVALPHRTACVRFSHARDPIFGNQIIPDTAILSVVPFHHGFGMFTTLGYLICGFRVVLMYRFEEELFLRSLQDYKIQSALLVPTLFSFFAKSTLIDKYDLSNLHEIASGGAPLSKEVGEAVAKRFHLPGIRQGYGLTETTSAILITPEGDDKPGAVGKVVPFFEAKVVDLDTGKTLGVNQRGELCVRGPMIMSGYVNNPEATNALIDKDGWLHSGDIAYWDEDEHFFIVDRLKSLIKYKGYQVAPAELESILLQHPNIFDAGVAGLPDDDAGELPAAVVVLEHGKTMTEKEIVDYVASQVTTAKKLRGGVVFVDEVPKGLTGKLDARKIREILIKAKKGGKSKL", "test": "qHTS profiling assay for firefly luciferase inhibitor/activator using purifed enzyme and Km concentrations of substrates (counterscreen for miR-21 project); note: nearly all actives have a fitted effect of over 55% in size", "details": "purified FLuc, luminescence inhibition; series mostly up to 57.5 µM", "outline": "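Purified P. pyralis luciferase (10nM final) with 10uM D-luciferin and 10uM ATP (Km levels) in 50mM Tris acetate pH 7.5, 10mM Mg acetate, 0.01% Tween-20, 0.05% BSA; qHTS 6-point titration, ~60 µM downward; luminescence read.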"}
{"smiles": "Cc1nc2cc(NC(=O)NC3CC3)ccc2n1C", "Potency": "inactive"}
{"smiles": "O=C(OCc1cc(=O)n2nc(C3CC3)sc2n1)c1ccccc1Cl", "Potency": "16.9 µM (active)"}
{"smiles": "CC(C)CN(C(=O)CSc1nncn1C)C1CCS(=O)(=O)C1", "note": "(centres undefined)", "Potency": "inactive"}
{"smiles": "CCOC(=O)C1CCN(C(c2ccc(F)cc2)c2sc3nc(-c4ccco4)nn3c2O)CC1", "note": "(centres undefined)", "Potency": "inactive"}
{"smiles": "Cc1c(C)n2c(SCC(=O)N3CCCC3)nnc2[nH]c1=O", "Potency": "inactive"}
{"smiles": "COc1ccccc1CNC(=O)NCc1noc2ccc(C)cc12", "Potency": "inactive"}
{"smiles": "CCC(=O)N1CCc2cc(S(=O)(=O)NC(Cc3ccccc3)C(=O)NCc3ccc(C)cc3)ccc21", "note": "(centres undefined)", "Potency": "inactive"}
{"smiles": "O=S(=O)(Nc1ccccc1N1CCOCC1)c1ccc(Cl)s1", "Potency": "inactive"}
{"smiles": "COc1ccc(-c2onc(C)c2-c2ccc3c(c2)OCCO3)c(O)c1", "Potency": "inactive"}
{"smiles": "CS(=O)(=O)N(CC(=O)N1CCOCC1)c1ccc2c3c(cccc13)CC2", "Potency": "inactive"}
{"smiles": "CCOc1ccccc1/C=N/Nc1nc2ccccc2o1", "Potency": "inactive"}
{"smiles": "CCN(CCCNC(=O)Cn1ncc2c([nH]c3ccccc32)c1=O)c1cccc(C)c1", "Potency": "inactive"}
{"smiles": "O=C(NCCOc1ccccc1)c1ccccc1", "Potency": "4.78 µM (active)"}
{"smiles": "CCN(CC)c1ccc(/C=N/Nc2nc(C)cc(=O)[nH]2)cc1", "Potency": "19 µM (active)"}
{"smiles": "CCOc1ccccc1NC(=O)Cn1c2ncccc2c(=O)n1-c1ccc(C)c(C)c1", "Potency": "inactive"}
{"smiles": "COc1ccc(CCC(=O)NCCc2csc(-c3ccc(Cl)cc3)n2)cc1", "Potency": "inactive"}
{"smiles": "CC(C)(C)C(=O)Nc1ccc(C(=O)N/N=C/c2ccccc2OC(=O)c2ccc(Cl)cc2Cl)cc1", "Potency": "inactive"}
{"smiles": "COc1ccc(-c2nc(S(=O)(=O)c3ccccc3)c(N3CCCCC3)o2)cc1", "Potency": "inactive"}
{"smiles": "Cc1ccc(Nc2nnc(-c3ccc(C)c(S(=O)(=O)N4CCCCC4)c3)c3ccccc23)cc1", "Potency": "inactive"}
{"smiles": "CCOC(=O)N1CCC(NC(=O)c2cnn(-c3cccc(C)c3)c2C2CCN(C(=O)OC(C)(C)C)CC2)CC1", "Potency": "inactive"}
{"smiles": "Cn1c(=O)n(Cc2ccco2)c(=N)c2c3c(sc21)CCCC3", "Potency": "inactive"}
{"smiles": "Cc1ccn2cc(-c3nonc3C)cc2c1", "Potency": "26.9 µM (active)"}
{"smiles": "O=C(Nc1cccnc1)c1cc(Cl)ccc1Cl", "Potency": "inactive"}
{"smiles": "Cc1nc(Nc2ccc3c(c2)OCCO3)c2nnn(Cc3ccccc3Cl)c2n1", "Potency": "26.9 µM (active)"}
{"smiles": "Cc1ccc(CC(=O)Nc2ccc(S(=O)(=O)N3CCOCC3)cc2)cc1C", "Potency": "inactive"}
{"smiles": "CCCc1cc(=O)[nH]c(SCc2cc(=O)oc3c(C)c(C)ccc23)n1", "Potency": "inactive"}
{"smiles": "N#Cc1c(N)nc2c3c(sc(=N)c2c1N)NC(=O)CC3c1ccccc1Cl", "note": "(centres undefined)", "Potency": "inactive"}
{"smiles": "CC1=CC(C)(C)N(C(=O)CSc2nnc(-c3ccccc3)o2)c2ccc(C)cc21", "Potency": "inactive"}
{"smiles": "COC(=O)c1sccc1NC(=O)COc1ccc(Cl)cc1", "Potency": "inactive"}
